PubChem BioAssay AID504456 (NMMLSC, 2011)
The list shows a part of the results. Activity calls are given as the source filed them.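 Rule for the calls: active = growth rating at most 1 for wild type yeast while the TORC1 bypass strain still grows fully, rated 3; inactive = the rest.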

Assay: wild-type yeast growth inhibition sparing TORC1 bypass cells, mechanism study for yeast TOR pathway GFP screen, BY4741 wild type, TORC1 bypass strain (AID 504456)
Conditions: S. cerevisiae BY4741 spot growth rating, 48-72 h, at 30 µM
[1] = TORC1 bypass strain growth rating

Row | Compound | growth rating (0-3) [1] | growth rating (0-3) (stronger effect = lower value)
1 | CN(C)CCCNc1nc(N)c([N+](=O)[O-])c(Nc2cccc(F)c2)n1 | 3 | 3 (inactive)
2 | Cc1ccc(-c2nn(C(C)(C)C)c3ncnc(N)c23)cc1 | 3 | 3 (inactive)
